Assay results published in PubChem BioAssay (NCATS).
Several values for one entry are separate records, joined by “and”; a condition that tells them apart may be missing. Identical values can stand only once. Results filed as inconclusive are left out. Activity calls are given as the source filed them. Unless noted, calls follow the shape of the dose curve; as a rule, active = well fitted curve in either direction with a large enough effect (not every such curve was filed as active); inconclusive = small, poorly fitted or top-dose-only effect, or another doubt; inactive = flat fitted curve, though single readings scatter.

What was measured:
[1] = AP1 Signaling Pathway (AID 357); conditions: ME-180 AP-1-bla reporter, EGF-induced, beta-lactamase ratio, 5 h; also: % is scaled to controls: 0 for no effect and ±100 for the full control effect
In short: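 ME-180 cells with beta-lactamase reporter under AP-1 response element, stimulated with EC50 EGF; compounds tested in titration series, 5 h at 37 °C. CCF4 substrate added 2.5 h at room temperature; 460/530 nm emission ratio gave %activity and AC50.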

[2] = NFAT Signaling Pathway (AID 444); conditions: Jurkat NFAT-bla M1, carbachol, beta-lactamase ratio, 5 h;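 also: carbachol stimulus at about its EC50 of 1 µM final; % is scaled to controls: 0 for no effect and ±100 for the full control effect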
In short: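 Jurkat cells carrying an NFAT-driven β-lactamase reporter and co-transfected muscarinic M1 receptor were treated with compound plus carbachol (1 uM final, an EC50 level) for 5 h at 37 °C. CCF4 loading followed for 1 h at RT; 460/530 nm ratio gave %activity.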

[3] = Stat Signaling Pathway (AID 446); conditions: ME-180 (cervical carcinoma) SIE beta-lactamase reporter, IL-6 stimulated, 5 h; series mostly up to 17.2 µM;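 also: ME-180 cervical cancer cells given 40 pM IL-6 alongside compound; SIE-controlled beta-lactamase reporter measured as 460/530 nm FRET emission ratio; % is scaled to controls: 0 for no effect and ±100 for the full control effect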
In short: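 Normalization used AC90 stimulation (300 pM IL-6) and AC90 inhibition (125 nM pan-JAK inhibitor at 40 pM IL-6). The underlying signal is SIE-driven beta-lactamase in ME-180 cells after 5 h IL-6 exposure with compound.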

[4] = Cell Viability - BJ (AID 421; calls by dose curve;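 also: potency is read from the fitted curve at half-maximal effect; cells exposed to compound for 40 hours at 37 °C before readout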); conditions: BJ fibroblast viability, qHTS
Text: NIH Chemical Genomics Center [NCGC]
NIH Molecular Libraries Screening Centers Network [MLSCN]
National Institutes of Environmental Health Sciences [NIEHS]
National Toxicology Program [NTP]
We have developed a 1536-well cell-based assay for quantitative high throughput screening (qHTS) against a number of cell lines to determine in vitro cytotoxicity of small molecules. This particular assay uses the BJ cell line from ATCC which is derived from normal human foreskin fibroblasts.
NCGC Assay Protocol Summary:
The CellTiter-Glo luminescent cell viability assay (Promega) is a homogeneous method to measure the number of viable cells in culture. The end point readout of this assay is based on quantitation of intracellular ATP, an indicator of metabolic activity, using the luciferase reaction. Luciferase catalyzes the oxidation of beetle Luciferin to oxyluciferin and light in the presence of ATP. The luminescent signal is proportional to amount of ATP present.
Using the CellTiter-Glo luminescent cell viability assay, the amount of cellular ATP was measured in the BJ cell line with complete culture medium following compound treatment for 40 hours. The assay was performed in opaque white Kalypsys 1536-well plates. In the screen, tamoxifen and doxorubicin were used as positive controls. Library compounds were measured for their ability to cause acute toxicity in the cell line, as reflected by a decrease in intracellular ATP levels, in a concentration-dependent manner. Data were normalized to the controls for basal activity (DMSO only) and 100% inhibition (100 uM tamoxifen). AC50 values were determined from concentration-response data modeled with the standard Hill equation.
qHTS protocol fo CellTiter Glo BJ cellular assay
[Step] [Parameter] [Value] [Description]
1. Reagent; 5 uL; 1500 BJ cells/well
2. Time; 5 hr; 37 °C incubation
4. Controls; 23 nL; Tamoxifen 0.34 uM to 100 uM & Doxorubicin 0.02 nM to 100 uM
5. Time; 40 hr; 37 °C incubation
6. Reagent; 5 uL; CellTiter Glo reagent
7. Time; 20 min; Room Temperature
8. Detection; Luminescence; Viewlux plate reader
Keywords: cell viability, cytotoxicity, BJ cell line, luminescence, NTPHTS, NTPHTS_NCGC, NIEHS, EPA, DSSTox, MLSMR, MLSCN, NIH Roadmap, qHTS, NCGC

[5] = Cell Viability - Jurkat (AID 426;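 active = dose-dependent loss of cell ATP signal giving a full or clear fitted curve, ranked by lower potency value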; also: potency is read from the fitted curve at half-maximal effect); conditions: qHTS
In short: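 Luminescent ATP read-out (CellTiter-Glo, 20 min at room temperature) after 40 hr compound exposure at 37 °C of Jurkat E6-1 cells, 5000/well. Decreased ATP taken as cytotoxicity; AC50 from standard Hill equation.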

[6] = Cell Viability - Hek293 (AID 427;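 active = compounds whose dose-response curve shows a full or clear partial loss of cell viability, called from curve shape rather than a numeric limit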;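 also: potency is read from the fitted curve at half-maximal effect; cells exposed to compound for 40 hours at 37 °C before reading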); conditions: qHTS
In short: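 HEK293 cells in complete medium were exposed to compound for 40 hr at 37 °C, then cellular ATP was read by CellTiter-Glo luminescence. Data were normalized to DMSO (basal) and 100 uM tamoxifen (100% inhibition), and AC50 came from Hill fits.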

[7] = Cell Viability - HepG2 (AID 433; calls by dose curve;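 also: potency is read from the fitted curve at half-maximal effect; potency for ATP loss meaning cytotoxicity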); conditions: qHTS
In short: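 Read-out is luciferase-based quantitation of cellular ATP as a measure of viable HepG2 cells after 40 h treatment at 37 °C. Signal decrease is scaled between DMSO-only and 100 uM tamoxifen controls, with AC50 fitted by the Hill equation.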

[8] = Cell Viability - MRC5 (AID 434; calls by dose curve;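 also: potency is read from the fitted curve at half-maximal effect; potency reflects cytotoxicity seen as loss of intracellular ATP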); conditions: MRC5 lung fibroblast viability, qHTS
In short: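 Decrease in intracellular ATP, quantified by luciferase light output, reflects compound toxicity toward MRC5 cells exposed for 40 hr in complete culture medium. Concentration-response curves, scaled between DMSO and 100 uM tamoxifen, gave AC50 values.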

[9] = Cell Viability - SK-N-SH (AID 435; calls by dose curve;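 also: potency is read from the fitted curve at half-maximal effect; compound exposure lasted 40 h at 37 °C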); conditions: SK-N-SH neuroblastoma cell viability qHTS
In short: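 Luminescent ATP signal served as the viability read-out after 40 hours of compound treatment of human neuroblastoma SK-N-SH cells. Concentration-response data, scaled between DMSO and 100 uM tamoxifen, gave AC50 values by standard Hill modeling.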

[10] = biological target: Lysosomal acid glucosylceramidase (Homo sapiens) (UniProt P04062); test: Glucocerebrosidase-p2 (AID 348; in the data active = potency below about 10 µM; also: potency is read from the fitted curve at half-maximal effect); conditions: purified GBA, blue fluorogenic substrate, 40 min
In short: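 Normal human glucocerebrosidase (0.2 nM) with blue fluorogenic substrate (80 uM final) in citrate/phosphate pH 5.9 with 10mM sodium taurocholate, 0.01% tween-20; 40 min RT, NaOH/glycine stop; fluorescence Ex 365/Em 440; AC50 from a titration from 0.6 nM upwards.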

Sequence of Lysosomal acid glucosylceramidase (Homo sapiens) (P04062 whole entry, looked up): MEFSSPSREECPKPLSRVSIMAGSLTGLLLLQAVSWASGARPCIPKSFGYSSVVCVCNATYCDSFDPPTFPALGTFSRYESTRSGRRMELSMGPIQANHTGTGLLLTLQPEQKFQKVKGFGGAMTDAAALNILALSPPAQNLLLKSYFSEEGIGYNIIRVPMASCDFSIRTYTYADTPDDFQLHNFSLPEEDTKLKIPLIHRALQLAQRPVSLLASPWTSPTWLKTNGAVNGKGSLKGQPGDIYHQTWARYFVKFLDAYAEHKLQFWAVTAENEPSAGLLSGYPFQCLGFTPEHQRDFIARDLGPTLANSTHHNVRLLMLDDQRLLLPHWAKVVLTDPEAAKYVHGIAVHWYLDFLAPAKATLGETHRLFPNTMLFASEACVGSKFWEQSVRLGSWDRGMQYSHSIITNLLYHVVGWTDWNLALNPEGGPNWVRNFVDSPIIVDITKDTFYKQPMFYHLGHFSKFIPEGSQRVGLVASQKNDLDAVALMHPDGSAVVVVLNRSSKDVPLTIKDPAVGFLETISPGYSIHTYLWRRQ

Nc1nc2ccc(OC(F)(F)F)cc2s1
inactive: activity change, negative = inhibition ([1]; at 17.2 µM (top of the series)) 7.09% and 1.61% | activity change, negative = inhibition ([1]; at 38 µM (top of the series)) -15% | activity change, negative = inhibition ([2]; at 17.2 µM (top of the series)) 0.982% and -0.48% | activity change, negative = inhibition ([2]; at 38 µM (top of the series)) 13.4% | outcome [3]

Cc1ccccc1C(OCCN(C)C)c1ccccc1 (stereo not drawn)
active: activity change, negative = inhibition ([2]; at 17.2 µM (top of the series)) -85.9%
inactive: activity change, negative = inhibition ([1]; at 17.2 µM (top of the series)) 14.6% | outcome [3]

C[C@]12CCC(=O)C=C1CC[C@@H]1[C@@H]2[C@@H](O)C[C@@]2(C)[C@H]1CC[C@]2(O)C(=O)CO
inactive: activity change, negative = inhibition ([1]; at 17.2 µM (top of the series)) -3.8% | activity change, negative = inhibition ([2]; at 17.2 µM (top of the series)) 18.6% | outcome [3]

NC[C@H](O)c1ccc(O)c(O)c1
inactive: activity change, negative = inhibition ([1]; at 38 µM (top of the series)) -15.3% and -4.21% | activity change, negative = inhibition ([2]; at 38 µM (top of the series)) -7.25% and 5.9% | outcome [3]

NNCCc1ccccc1
inactive: activity change, negative = inhibition ([1]; at 17.2 µM (top of the series)) -1.06% | activity change, negative = inhibition ([1]; at 38 µM (top of the series)) 26% | activity change, negative = inhibition ([2]; at 17.2 µM (top of the series)) -10.8% | activity change, negative = inhibition ([2]; at 38 µM (top of the series)) -17.1% | outcome [3]

O=c1n(CCCN2CCN(c3cccc(Cl)c3)CC2)nc2ccccn12
inactive: activity change, negative = inhibition ([1]; at 17.2 µM (top of the series)) -7.19% and -2.29% | activity change, negative = inhibition ([1]; at 38 µM (top of the series)) -2.63% | activity change, negative = inhibition ([2]; at 17.2 µM (top of the series)) -9.78% | activity change, negative = inhibition ([2]; at 38 µM (top of the series)) -3.74% | outcome [3]

N=c1nc(N2CCCCC2)cc(N)n1O
inactive: activity change, negative = inhibition ([1]; at 17.2 µM (top of the series)) -4.3% and 1.82% | activity change, negative = inhibition ([1]; at 38 µM (top of the series)) 2.17% | activity change, negative = inhibition ([2]; at 17.2 µM (top of the series)) -4.8% | activity change, negative = inhibition ([2]; at 38 µM (top of the series)) 7.52% | outcome [3]

CC(=O)Oc1ccccc1C(=O)O
inactive: activity change, negative = inhibition ([1]; at 38 µM (top of the series)) 8.53% | Potency [4] > 92 µM | Potency [5] > 92 µM | Potency [6] > 92 µM | Potency [7] > 92 µM | Potency [8] > 92 µM | Potency [9] > 92 µM | activity change, negative = inhibition ([2]; at 38 µM (top of the series)) 2.25% | outcome [3]

O=c1[nH]cnc2[nH]ncc12
inactive: activity change, negative = inhibition ([1]; at 38 µM (top of the series)) 2.34% | Potency [4] > 92 µM | Potency [5] > 92 µM | Potency [6] > 92 µM | Potency [7] > 92 µM | Potency [8] > 92 µM | Potency [9] > 92 µM | activity change, negative = inhibition ([2]; at 38 µM (top of the series)) 5.26% | outcome [3]

Cc1cnc(NC(=O)C2=C(O)c3ccccc3S(=O)(=O)N2C)s1
inactive: activity change, negative = inhibition ([1]; at 17.2 µM (top of the series)) -12.9% | activity change, negative = inhibition ([1]; at 38 µM (top of the series)) 1.25% | activity change, negative = inhibition ([2]; at 17.2 µM (top of the series)) -9.71% | activity change, negative = inhibition ([2]; at 38 µM (top of the series)) 11.3% | outcome [3]

NS(=O)(=O)c1cc2c(cc1Cl)NC=NS2(=O)=O
inactive: activity change, negative = inhibition ([1]; at 17.2 µM (top of the series)) 10.4% and 2.47% | activity change, negative = inhibition ([1]; at 38 µM (top of the series)) -2.75% | Potency [4] > 92 µM | Potency [5] > 92 µM | Potency [6] > 92 µM | Potency [7] > 92 µM | Potency [8] > 92 µM | Potency [9] > 92 µM | activity change, negative = inhibition ([2]; at 17.2 µM (top of the series)) -2.56% and 9.37% | activity change, negative = inhibition ([2]; at 38 µM (top of the series)) 8.02% | outcome [3]

NCCc1ccc(O)c(O)c1
inactive: activity change, negative = inhibition ([1]; at 38 µM (top of the series)) 2.68% | activity change, negative = inhibition ([2]; at 38 µM (top of the series)) 11.4% | outcome [3]

CN1CCN(CCCN2c3ccccc3Sc3ccc(C(F)(F)F)cc32)CC1
inactive: Potency [10] > 11.4 µM | activity change, negative = inhibition ([1]; at 17.2 µM (top of the series)) 7.77% and 23.2% | activity change, negative = inhibition ([1]; at 38 µM (top of the series)) 29.9% | outcome [3]

Cn1cnc([N+](=O)[O-])c1Sc1ncnc2nc[nH]c12
inactive: activity change, negative = inhibition ([1]; at 38 µM (top of the series)) 8.24% | Potency [4] > 92 µM | Potency [8] > 92 µM | activity change, negative = inhibition ([2]; at 17.2 µM (top of the series)) 13.3% | activity change, negative = inhibition ([2]; at 38 µM (top of the series)) 19.1% | outcome [3]
active: Potency [5] 0.384 µM | Potency [6] 2.04 µM | Potency [9] 0.529 µM

Cc1oncc1C(=O)Nc1ccc(C(F)(F)F)cc1
inactive: activity change, negative = inhibition ([1]; at 17.2 µM (top of the series)) -20.4% and 3.89% | activity change, negative = inhibition ([1]; at 38 µM (top of the series)) -1.93% | activity change, negative = inhibition ([2]; at 17.2 µM (top of the series)) 0.0794% and 7.99% | activity change, negative = inhibition ([2]; at 38 µM (top of the series)) -5.42% | outcome [3]

NC(=O)c1cnccn1
inactive: activity change, negative = inhibition ([1]; at 38 µM (top of the series)) 5.47% | Potency [4] > 92 µM | Potency [5] > 92 µM | Potency [6] > 92 µM | Potency [7] > 92 µM | Potency [8] > 92 µM | Potency [9] > 92 µM | activity change, negative = inhibition ([2]; at 38 µM (top of the series)) 2.31% | outcome [3]
